Compound activity deposited in PubChem BioAssay by several laboratories.
LGR2 antag – inhibitors of bursicon-induced Drosophila LGR2 receptor cAMP signaling. HEK293 LGR2, CRE-luciferase, bursicon-stimulated, 4 h. inhibition, % at 9.99 µM. hit rate 0.35% among 380,000;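 active = drop in luminescence signal, shown as inhibition above about 50% in the replicate tests, limit read from the data, passing the limit was not always enough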;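 note: agonist challenge used bursicon conditioned medium at about half maximal strength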
EWS-Fli inh – EWS/Fli transcriptional activity inhibition. hit rate 0.67% among 350,000. AID 651661. A673 NR0B1-luciferase reporter, viability-normalised. inhibition, % at 12.6 µM;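 active = mean inhibition of at least 50% after viability correction, with every replicate also passing that limit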;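 note: firefly luciferase signal divided by Alamar Blue viability fluorescence both relative to DMSO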
TROY signal inh – inhibitors of TROY-dependent NF-kB signaling; Q293 LMP1-TROYcd NF-kB luciferase reporter, 4 h; inhibition, % at 10 µM; hit rate 0.98% among 360,000;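 active = compounds whose plate-normalised and pattern-corrected inhibition of the luciferase reporter signal at the single screening dose is 50% or more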
LMP1 NFkB inh – inhibitors of Epstein-Barr LMP1-induced NF-kappaB reporter; hit rate 0.69% among 350,000; AID 504558; LMP1-induced NF-kappaB luciferase reporter cells, luminescence; inhibition, % at 12.5 µM; in the data active = inhibition above about 41%
TWEAK Fn14 block – blocks TWEAK-Fn14 interaction in a reporter cell assay. TWEAK-stimulated Fn14 reporter cells, luciferase luminescence, 8 h. inhibition, % at 10 µM. hit rate 2% among 360,000; in the data active = inhibition above about 50%
Hits are given with their value; - = inactive; ? = inconclusive; . = no result shown; ! = a repeat was not active. A selection: hits, their analogues and other compounds. The true share with any hit is near 2.5%.

SMILES	LGR2 antag	EWS-Fli inh	TROY signal inh	LMP1 NFkB inh	TWEAK Fn14 block
COc1ccc2c3c(n(C)c2c1)[C@H](CO)N(C(=O)Nc1ccccc1F)CC31CCN(C(=O)c2ccccc2)CC1	-	-	.	.	.
C[C@@H]1CCCCO[C@H](CN(C)Cc2ccccc2)[C@H](C)CN([C@@H](C)CO)C(=O)c2cc(NC(=O)CCC(F)(F)F)ccc2O1	-	-	.	.	.
C=C1C(=O)O[C@@H]2C[C@@H](C)[C@@H]3C=CC(=O)[C@@]3(C)[C@@H](OC(C)=O)[C@H]12	103	62	.	.	.
O=C(Nc1ccc(N2CCOCC2)cc1)c1nc2ccccc2s1	-	-	54.8	-	-
CC(=O)NC(=S)Nc1sc2c(c1C#N)CCCCC2	-	-	58.6	-	67.3
O=C1C(Nc2ccc(O)cc2)=C/C(=N/S(=O)(=O)c2cccs2)c2ccccc21	99.9	-	58.5	96.1	94.6
Cc1sc2ncn(CC(=O)N3CCC(C(N)=O)CC3)c(=O)c2c1S(=O)(=O)N1CCOCC1	-	-	-	46	-
CCC(=O)NC(=S)Nc1ccccc1C(F)(F)F	.	.	-	73	-
COc1ccc(-c2csc3ncnc(Nc4ccc(O)cc4)c23)cc1	-	-	-	-	-
COc1ccc(CC(=O)Nc2cccc3c2CCCC3)cc1	.	-	-	-	104
CCc1nn2cc(-c3ccccc3)nc2s1	.	.	84	66	93
CC(C)(C)OC(=O)N1CCC(C(=O)Nc2ccc(C(=O)NCCc3ccccc3)cc2)CC1	-	-	-	-	53.9
Cc1ccc(NCCC(=O)c2cccs2)cc1	-	-	-	-	-
COc1cc(/C=N\Nc2nc3ccccc3[nH]2)cc(OC)c1OC	.	.	51	-	62
CC(Oc1ccc(Br)cc1)C(=O)Nc1nc(-c2ccccn2)cs1 (stereo not given)	-	-	61.2	-	-
COc1ccccc1Nc1cc2cc(Br)ccc2c(=O)[nH]1	-	-	-	-	-
C[C@@H]1CN([C@H](C)CO)S(=O)(=O)c2ccc(-c3cccnc3)cc2O[C@H]1CN(C)C(=O)C1CCCCC1	-	-	.	.	.
COc1ccc(CNc2nn3c(-c4cccc(C(=O)N(C)C)c4)cnc3s2)cc1	-	-	50	.	81
Cc1ccccc1NCc1ccc(O)c2ncccc12	-	-	-	-	58.8
Cc1onc(-c2c(F)cccc2Cl)c1C(=O)Nc1cc(S(=O)(=O)N2CCCCC2)ccc1O	-	-	64.3	-	64.2
CCNC1=C(Cl)C(=O)c2ccccc2C1=O	.	.	-	-	-
COc1cccc(S(=O)(=O)N[C@@H]2CC[C@H](CCn3cc(-c4ccccc4)nn3)O[C@@H]2CO)c1	-	52.7	.	.	.
O=C(Nc1ccc(F)cc1)N1CCCCN2[C@H](C1)[C@@H](c1ccc(-c3cccc(F)c3)cc1)[C@@H]2CO	-	-	.	.	.
O=C(C[C@@H]1CC[C@@H]2[C@H](COC[C@H](O)CN2Cc2ccccc2F)O1)NCc1ccccc1F	-	-	.	.	.
O=C(NCCc1ccccc1)c1cccnc1	.	.	-	-	-
SMILES	LGR2 antag	EWS-Fli inh	TROY signal inh	LMP1 NFkB inh	TWEAK Fn14 block
C[C@@H]1CCCCO[C@H](CN(C)S(=O)(=O)c2ccc(F)cc2)[C@@H](C)CN([C@@H](C)CO)C(=O)c2cc(NS(=O)(=O)c3ccccc3)ccc2O1	-	-	.	.	.
CN1C2CCC1/C(=C/c1cccn1C)C(=O)/C2=C\c1cccn1C	-	-	-	-	-
COc1ccccc1C(=O)NC(=S)Nc1ccc(Cc2ccncc2)cc1	-	-	61.8	-	-
CCNC(=O)[C@@H]1[C@@H](CO)[C@@H]2Cn3c(ccc(C4=CCCCC4)c3=O)[C@H]1N2Cc1cocn1	-	-	.	.	.
COc1cc(C2Oc3ccccc3C=C2[N+](=O)[O-])cc(OC)c1OC (stereo not given)	-	52.2	-	.	-
COc1ccc(/C=C/C(=O)OCC(=O)N2CC(=O)Nc3ccccc32)cc1	-	.	-	-	-
Cn1c(N=NC(=O)c2ccccc2)c(O)c2ccccc21	?	.	-	-	69
NC(=O)CSc1nc2c(c(=O)n1-c1ccccc1)C1(CCCCC1)Cc1ccccc1-2	-	-	-	-	-
O=C(Nc1ccc(Br)c(C(F)(F)F)c1)c1ccccc1	-	-	-	-	-
CCn1c(C)nc2cc(C(=O)NNC(=O)c3ccc(C)cc3)ccc21	-	-	77.7	-	72.4
COCCn1c(SCC(=O)N2CCc3ccccc32)nc2c(c1=O)SC(C)C2 (stereo not given)	-	-	-	88.5	-
COc1ccc(Cl)cc1S(=O)(=O)NCc1cccnc1	-	.	-	-	-
